According to paper PMC7862700, “An all-to-all approach to the identification of sequence-specific readers for epigenetic DNA modifications on cytosine”:

Molecular target: ETV6 (Homo sapiens, UniProt P41212 1-452)
Assay: DAPPL (digital affinity profiling via proximity ligation, sequencing); 10 mM Tris-HCl pH 7.5, 50 mM NaCl, 1 mM DTT, 4% glycerol, room temperature, 30 min; GST-TFs on glutathione beads, 16-mer random dsDNA library, 0.1% formaldehyde crosslink after washing; high values mean tight binding
Conditions: protein: recombinant; tags: N-terminal GST; dsDNA, one strand shown
Outline: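 Pools were built from human transcription factors expressed in yeast as GST fusions, captured on glutathione beads and DNA-barcoded, along with a tag-only sample. Incubation with 200 nmole of a 16-mer random double-stranded DNA library lasted 30 min at room temperature in Tris/NaCl/DTT/glycerol buffer, and was followed by washing, 0.1% formaldehyde crosslinking, proximity ligation, PCR amplification and Illumina NextSeq500 sequencing. Binding signal is the quotient of each hexamer's read frequency for a factor and its frequency for the tag-only sample.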

ETV6, sequence (P41212 whole entry): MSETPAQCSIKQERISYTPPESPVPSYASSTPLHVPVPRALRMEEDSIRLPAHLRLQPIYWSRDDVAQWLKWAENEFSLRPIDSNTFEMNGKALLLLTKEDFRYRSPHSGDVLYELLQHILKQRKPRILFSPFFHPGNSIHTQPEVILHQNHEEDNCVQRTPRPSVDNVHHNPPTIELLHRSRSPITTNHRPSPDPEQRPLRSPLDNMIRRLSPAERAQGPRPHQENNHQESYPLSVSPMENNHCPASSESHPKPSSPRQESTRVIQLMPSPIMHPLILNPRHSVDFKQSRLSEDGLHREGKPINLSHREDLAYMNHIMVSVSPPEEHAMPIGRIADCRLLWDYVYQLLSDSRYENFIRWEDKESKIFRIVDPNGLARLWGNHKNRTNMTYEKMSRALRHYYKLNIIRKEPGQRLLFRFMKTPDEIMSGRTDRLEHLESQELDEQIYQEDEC

Sequence	binding signal
CGTACA	1.2 fold enrichment (6-mer frequency, TF over GST control)
ACTGCG	1.18 fold enrichment (6-mer frequency, TF over GST control)
AGATGC	1.04 fold enrichment (6-mer frequency, TF over GST control)
GTTCAA	1.16 fold enrichment (6-mer frequency, TF over GST control)
TGACAT	1.37 fold enrichment (6-mer frequency, TF over GST control)
CCGGAA	6.11 fold enrichment (6-mer frequency, TF over GST control)
GTCTCT	1.19 fold enrichment (6-mer frequency, TF over GST control)
CGACAT	1.42 fold enrichment (6-mer frequency, TF over GST control)
AACGAC	1.19 fold enrichment (6-mer frequency, TF over GST control)
GACCTG	1.14 fold enrichment (6-mer frequency, TF over GST control)
CGACCA	1.33 fold enrichment (6-mer frequency, TF over GST control)
GGAACT	1.84 fold enrichment (6-mer frequency, TF over GST control)
ACTCAC	1.22 fold enrichment (6-mer frequency, TF over GST control)
GTACAT	1.4 fold enrichment (6-mer frequency, TF over GST control)
ATGTGG	1.2 fold enrichment (6-mer frequency, TF over GST control)
GAACCC	1.21 fold enrichment (6-mer frequency, TF over GST control)
GGAAAA	1.53 fold enrichment (6-mer frequency, TF over GST control)
ATGTAC	1.32 fold enrichment (6-mer frequency, TF over GST control)
ATGGAC	1.2 fold enrichment (6-mer frequency, TF over GST control)
TTCCGT	2.02 fold enrichment (6-mer frequency, TF over GST control)

Sequence	binding signal
GTGCTC	1.32 fold enrichment (6-mer frequency, TF over GST control)
GTCTTC	1.32 fold enrichment (6-mer frequency, TF over GST control)
GCAACT	1.24 fold enrichment (6-mer frequency, TF over GST control)
GTTCCC	1.28 fold enrichment (6-mer frequency, TF over GST control)
TCTGTC	1.23 fold enrichment (6-mer frequency, TF over GST control)
TGGCAC	1.16 fold enrichment (6-mer frequency, TF over GST control)
AACACG	1.23 fold enrichment (6-mer frequency, TF over GST control)
GAAGTT	1.93 fold enrichment (6-mer frequency, TF over GST control)
ACCTCG	1.09 fold enrichment (6-mer frequency, TF over GST control)
CCGGCA	1.61 fold enrichment (6-mer frequency, TF over GST control)
ACCGTC	1.21 fold enrichment (6-mer frequency, TF over GST control)
TGCCTG	1.18 fold enrichment (6-mer frequency, TF over GST control)
ATGTGC	1.1 fold enrichment (6-mer frequency, TF over GST control)
CCTGCA	1.28 fold enrichment (6-mer frequency, TF over GST control)
CAGGAA	1.83 fold enrichment (6-mer frequency, TF over GST control)
TGCCCC	1.24 fold enrichment (6-mer frequency, TF over GST control)
TAGGAA	1.37 fold enrichment (6-mer frequency, TF over GST control)
TGTCTC	1.22 fold enrichment (6-mer frequency, TF over GST control)
GTTTGA	1.28 fold enrichment (6-mer frequency, TF over GST control)
